“And” between values parts separate entries of the source, which are not always exact repeats. Identical values can stand only once. About 80 (0.06%) of roughly 140,000 compounds were called active. Rule as the data show it: active = displacement above about 50%; inactive = the rest. The entries come from a sample that favours actives as a whole. Some structures have more than one record in an assay (separate samples or runs), and their calls can disagree.

Chain of Heat shock 70 kDa protein 1A (Homo sapiens) (P0DMV8 whole entry, looked up): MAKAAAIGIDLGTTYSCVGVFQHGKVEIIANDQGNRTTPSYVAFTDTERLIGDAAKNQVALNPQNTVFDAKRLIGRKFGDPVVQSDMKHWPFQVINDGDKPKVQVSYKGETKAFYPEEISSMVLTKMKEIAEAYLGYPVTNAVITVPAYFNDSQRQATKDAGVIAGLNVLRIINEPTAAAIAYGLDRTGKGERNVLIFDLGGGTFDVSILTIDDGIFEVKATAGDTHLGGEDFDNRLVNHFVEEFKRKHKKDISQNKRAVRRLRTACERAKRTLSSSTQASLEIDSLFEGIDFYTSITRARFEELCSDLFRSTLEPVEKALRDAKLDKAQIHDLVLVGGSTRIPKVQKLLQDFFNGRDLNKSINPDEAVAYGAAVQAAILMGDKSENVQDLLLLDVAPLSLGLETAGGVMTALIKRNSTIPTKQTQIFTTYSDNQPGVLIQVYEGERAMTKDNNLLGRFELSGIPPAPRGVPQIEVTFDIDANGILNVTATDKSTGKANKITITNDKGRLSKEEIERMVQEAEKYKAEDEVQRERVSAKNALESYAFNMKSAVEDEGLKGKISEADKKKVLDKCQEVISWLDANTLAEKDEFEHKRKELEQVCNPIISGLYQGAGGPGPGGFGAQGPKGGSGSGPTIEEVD

The assay has as its target Heat shock 70 kDa protein 1A (Homo sapiens) (UniProt P0DMV8). In words: small molecules displacing fluorescent ligand from Hsp70 – biochemical, fluorescence polarization, primary screen (AID 583).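 Also: plate controls were vehicle for no effect and reference ligand for full effect.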 The note with it: Hsp70 fluorescence polarization probe displacement, mP; at 20 µM; stronger effect = higher value.
Regarding `Cn1cccc1/C=C1/C(=O)NC(=S)N(c2cccc(Cl)c2)C1=O`, the displacement is 37.8% (inactive).
The same measure for `O=C1c2oc3ccc(F)cc3c(=O)c2C(c2ccccc2)N1CC1CCCO1` (stereo not given): -3.1% (inactive); for `Cc1c(C(=O)O)cccc1-n1c(C)ccc1C`: 51.1% (active).
Regarding `CCOc1ccc(-c2cc(OCC)c3c(C)oc(C)c3c(=[O+]CC)c2)cc1`, the displacement is -5.4% (inactive).
Consider `CCOC(=O)c1[nH]cnc1C(=O)NCc1ccccc1`, for which the displacement was 88.8% (active).
The value for `CN(C)c1ccc(/C=C2/SC(N=Nc3c(O)[nH]c4ccccc34)=NC2=O)cc1` was 17.1% (inactive); that for `Cc1ccc(C)n1-c1cc(C(=O)O)ccc1O` was 27% (inactive); that for `Cc1cc(=O)[nH]c(SCC(=O)Nc2ccc(S(N)(=O)=O)cc2)n1` was 4.4% (inactive).
Take `Cc1ccc(C)n1-c1ccc(Cl)cc1C(=O)O`: the displacement was 104% (active).
For `CCn1c2ccccc2c2cc(CN3CCN(C(=O)CC(C)C)CC3)ccc21`, the displacement was -0.3% (inactive).
For `Oc1c(Cl)cc(Cl)cc1Sc1cc(Cl)cc(Cl)c1O`, the displacement was 7.6% (inactive).
The value for `NC(=O)c1ccc(NC(=O)Cc2ccc(Cl)cc2)cc1` was -3.6% (inactive); that for `O=C(O)C1Nc2ccc([N+](=O)[O-])cc2C2C=CCC12` (stereo not given) was 102% (active).
Consider `COc1ccc(OC)c(C=NN2CCN(Cc3ccccc3Cl)CC2)c1`, for which the displacement is -1.8% (inactive).
The same measure for `NC(=O)CN1CCOCCN(CC(N)=O)CCOCC1`: -5% (inactive); for `Cc1cccc(-c2cc3nc(C)cc(NCCCN(C)C)n3n2)c1`: 4.1% (inactive); for `O=C(NCC(O)c1ccccc1)C(=O)NC1CC1` (stereo not given): -1.2% (inactive).
With `Cc1c(C(=O)N2CCc3ccccc3C2)sc2nc(-c3ccccc3)cn12`, the displacement was 0.5% (inactive).
Turning to `CN(C)CCCNc1c2c(c(C#N)c3nc4ccccc4n13)CCC2`, the displacement is 3.6% (inactive).
The value for `N#C/C(=C\c1ccc(-c2ccc(C(=O)O)cc2)o1)C(=O)NCc1ccco1` was -4.4% (inactive); that for `Cc1cccc(C(NC(N)=O)c2ccccc2)c1` (stereo not given) was 0.4% (inactive).
In the case of `O=[N+]([O-])c1cc(NS(=O)(=O)Cc2ccccc2)ccc1F`, the displacement is 3.6% (inactive).
On to `COc1cccc(C(=O)NC2CC3CCCC(C2)N3CC(=O)Nc2ccc(N(C)C)cc2)c1` (stereo not given), for which the displacement is 2.7% (inactive).
As to `COc1ccccc1C=C1C(=O)NC(=S)N(c2ccccc2F)C1=O`, the displacement was 4% (inactive).
The value for `CN(c1ccc(C(=O)NC2CC2)cc1)S(=O)(=O)c1ccccc1` was 0.5% (inactive).
Take `COc1cccc2c1NC(C(=O)O)C1CC=CC21` (stereo not given): the displacement is 47.8% (inactive).
For the compound `CN(C)c1ccc(/C=C2\NC(=O)c3ccccc3C2=O)cc1`, the displacement was 2.7% (inactive).
With `CCN(CC)c1nc(C)cc(COC)c1C#N`, the displacement was 2.1% (inactive).
On to `O=C1CC(c2ccccc2)c2ccc(O)cc2O1` (stereo not given), for which the displacement is 2.6% (inactive).
With `N/C(=N\OC(=O)c1cccc(Br)c1)c1cccnc1`, the displacement was 1.1% (inactive).
`Cc1c(NS(=O)(=O)c2cc(Cl)ccc2Cl)cccc1[N+](=O)[O-]`: the displacement is -2.4% (inactive).
On to `Cc1ccc(C)n1-c1ccc(C(=O)O)c(O)c1`, for which the displacement is 98.5% (active).
Consider `COc1ccc(Cn2c3nc4ccccc4nc3c3c(=O)n(Cc4ccco4)c(C)nc32)cc1`, for which the displacement is 2.5% (inactive).
`Cc1ccc(-n2[nH]c(C)c(C=Nc3ccc(C)cn3)c2=O)cc1`: the displacement was 2% (inactive).
The same measure for `COc1ccccc1NC1=NC2(CCCCC2)N=C(N)N1`: 97.6% (active); for `O=C1NN(c2cccc(Cl)c2)C(=O)/C1=C\c1ccc(-c2cccc(C(=O)O)c2)o1`: 55.5% (active); for `O=C(CNC(=O)c1ccc(Cl)cc1Cl)c1ccccc1`: 1.6% (inactive).
As for `O=C(c1coc(=O)c(Br)c1)N1CCCc2ccccc21`, the displacement was 6.5% (inactive).
Take `Nc1ccc2c(c1)C(=O)N(c1ccccc1)C2=O`: the displacement is 8.5% (inactive).
The same measure for `C=CCN1C(=O)/C(=C\c2ccc(OCc3ccccc3Cl)cc2)SC1=S`: 56.5% (active).
For `C=CCN1C(=O)/C(=C/c2cccc(OCc3ccccc3Cl)c2)SC1=S`, the displacement is 0.3% (inactive).
The same measure for `O=C(O)CCN1C(=O)/C(=C2\C(=O)N(Cc3ccccc3Cl)c3ccccc32)SC1=S`: 53.2% (active); for `O=c1nc(/C=C/c2cc([N+](=O)[O-])ccc2Cl)cc(C(F)(F)F)[nH]1`: 3.5% (inactive); for `O=C1N=c2ccccc2=C1c1sc(=Nc2ccccc2)n(-c2ccccc2)c1O`: 5.2% (inactive).
As to `Cc1ccc(-c2ccccc2)n1-c1ccccc1C(=O)O`, the displacement is 5.6% (inactive).
Take `COc1ccc(N2C(=O)C3C(C2=O)N2CCCN2C3c2ccc(Cl)cc2)cc1` (stereo not given): the displacement is 2.3% (inactive).
As to `O=C(c1coc(=O)c(Br)c1)N1CCOCC1`, the displacement is 7.3% (inactive).
For `Nc1ccc(S(=O)(=O)O)c2cccc(S(=O)(=O)O)c12`, the displacement is 6.4% (inactive).
`COc1cc(C(=O)NC2CC3CCCC(C2)N3CC(=O)Nc2ccccc2)cc(OC)c1OC` (stereo not given): the displacement was 2% (inactive).
Take `CCOC(=O)C(=O)Nc1ccc(NC(C)=O)cc1`: the displacement was 56.6% (active).
With `COc1ccc(/C=C/C(=O)Nc2nc(C)c(C)s2)cc1OC`, the displacement was -0.1% (inactive).
The same measure for `Cc1ccc(C)n1Cc1ccc(C(=O)O)cc1`: 103% (active) and 21.6% (inactive).
For the compound `O=C1N=c2ccccc2=C1c1s/c(=N/N=C2/C(=O)Nc3ccccc32)n(-c2ccc(O)cc2)c1O`, the displacement was 93.6% (active).
Take `O=C1c2ccccc2C(=O)N1c1ccc2c(c1)C(=O)N(c1ccccc1)C2=O`: the displacement is 4.1% (inactive).
Turning to `O=C(Nc1ccc(N2CCOCC2)cc1)Nc1ccc2nc(-c3ccco3)c(-c3ccco3)nc2c1`, the displacement was 1.1% (inactive).
On to `O=S(=O)(Nc1ccc(F)cc1)c1ccc2c(c1)Cc1cc(S(=O)(=O)Nc3ccc(F)cc3)ccc1-2`, for which the displacement is -0.8% (inactive).
On to `O=[N+]([O-])c1ccc(O)c(-c2cc(C(F)(F)F)nc(-c3ccccc3)n2)c1`, for which the displacement is 4.6% (inactive).
For the compound `CCOC(=O)C1CCN(C(=O)CSCCSCC(=O)N2CCC(C(=O)OCC)CC2)CC1`, the displacement was -0.9% (inactive).
For `O=C1NC(=S)S/C1=C/c1cc(Br)ccc1OCc1ccccc1Cl`, the displacement is 4.3% (inactive).
The same measure for `Cc1ccc(-c2ccccc2)n1-c1ccc(O)c(C(=O)O)c1`: 4.2% (inactive); for `CC(=O)C1=C(C)NC(SCC(N)=O)=C(C#N)C1c1cccnc1` (stereo not given): -1.1% (inactive); for `COc1ccc(Cn2c(C)nc3c(c2=O)c2nc4ccccc4nc2n3Cc2ccco2)cc1`: 69.5% (active).
For the compound `CCOc1ccc(C(=O)Nc2ccc(NC(=O)c3ccccc3Cl)cc2)cc1Br`, the displacement is -4.2% (inactive).
`CC(NS(C)(=O)=O)C(c1cccs1)N1CCN(Cc2ccccc2)CC1` (stereo not given): the displacement was 3.1% (inactive).
For the compound `CC1=C(C(=O)Nc2ccccc2C)C(c2ccc(C)o2)N2C(=O)CSC2=N1` (stereo not given), the displacement is 1.1% (inactive).
In the case of `CC(=NCCCn1ccnc1)c1c(-c2ccccc2)[nH]n(-c2nc3ccccc3s2)c1=O`, the displacement is 0.5% (inactive).
Consider `Cn1c(CN2CCCCC2)nc2cc(NC(=O)c3ccccc3)ccc21`, for which the displacement was 1.9% (inactive).
The same measure for `CCOC(=O)c1c(C)[nH]c(C(=O)COC(=O)C(C)N2C(=O)C3CCCCC3C2=O)c1C` (stereo not given): -1.9% (inactive).
On to `Cc1c(C(=O)O)cccc1-n1c(=O)c2cc3c(=O)n(-c4cccc(C(=O)O)c4C)c(=O)c3cc2c1=O`, for which the displacement is -1.1% (inactive).
As to `O=C(NN1CCOCC1)c1cc2ccccc2oc1=O`, the displacement is 1.1% (inactive).
The value for `O=C(O)CCCCCN1C(=O)/C(=C2/C(=O)N(CC(=O)O)c3ccccc32)SC1=S` was 5.6% (inactive); that for `CCOC(=O)C(=O)Nc1ccc(F)cc1` was 5.5% (inactive).
With `COc1ccc(C2Nc3ccccc3NC3=C2C(=O)CC(c2ccc(Cl)cc2)C3)cc1` (stereo not given), the displacement was -0.1% (inactive).
In the case of `CC(NC(=O)c1c(NC(=O)c2ccco2)sc2c1CCCCC2)c1ccccc1` (stereo not given), the displacement was -6% (inactive).
With `COc1ccc(Br)cc1/C=C/C(=O)Nc1cccc(NC(=O)c2ccccc2Cl)c1`, the displacement was -1% (inactive).
Take `O=C(O)C1Nc2c(C(=O)N3CCCC3)cccc2C2C=CCC12` (stereo not given): the displacement was 11.2% (inactive).
Regarding `COc1cc(/C=C2\SC(=Nc3ccc(C)c(Cl)c3)NC2=O)ccc1O`, the displacement was -0.7% (inactive).
With `CC(C)c1ccc(NC(=O)C(c2ccc3c(c2)OCO3)N2CCC3(CC2)OCCO3)cc1` (stereo not given), the displacement is -2.7% (inactive).
Consider `Cc1cc(N2C(=O)NC(=O)/C(=C\c3ccco3)C2=O)ccc1Br`, for which the displacement is 40.3% (inactive).
The same measure for `CC(=O)Nc1ccc(N2C(=O)c3cc4ccccc4cc3C2=O)cc1`: 5.1% (inactive); for `CCC(c1nnc(SCc2nc3ccccc3s2)n1Cc1ccccc1)N(C)C` (stereo not given): -2.1% (inactive).
Take `CCN1C(=O)/C(=C2\SC(=O)N(Cc3ccccc3)C2=O)c2ccccc21`: the displacement was -2.9% (inactive).
The value for `O=S(=O)(c1cc(Cl)cc(Cl)c1O)c1cc(Cl)cc(Cl)c1O` was 8.8% (inactive).
Turning to `O=C(COc1ccc([N+](=O)[O-])cc1)Nc1cccc(Cl)c1Cl`, the displacement is 2.1% (inactive).
On to `CCOC(=O)c1c(NC(=O)c2cccnc2)sc2c1CCCC2`, for which the displacement was 6.4% (inactive).

The values are drawn from PubChem BioAssay AID583 (Sanford-Burnham Center for Chemical Genomics, 2007).
